# Data taken from the supplement of paper PMC8728848.
# The full list was thinned out, with the strongest signals kept by preference.
# Key:
# Assay in all cases: glycan array binding signal (z-score within array); higher = stronger binding
# Conditions in all cases: glycan notation: IUPAC condensed, linker removed
# [1] = target: Fuc(a1-2)Gal(b1-3)GalNAc(a1-3)[Fuc(a1-2)]Gal(b1-4)GlcNAc
# How it was run: (§1)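 Glycan array data were curated from 3228 arrays in the Consortium for Functional Glycomics database and kept only where the protein sequence was available. Glycan names were converted to IUPAC-condensed notation, and columns mapping to the same glycan were averaged. The binding signal is a within-array Z-score, averaged across arrays of the same protein sequence at different concentrations or buffers and across linkers. Negative Z-scores can be read as non-binding.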
# [2] = target: Fuc(a1-2)Gal(b1-3)GlcNAc(b1-3)[Gal(b1-4)GlcNAc(b1-6)]Gal(b1-4)Glc
# How it was run: as §1
# [3] = target: Fuc(a1-2)Gal(b1-4)GlcNAc(b1-2)[Fuc(a1-2)Gal(b1-4)GlcNAc(b1-4)]Man(a1-3)[Fuc(a1-2)Gal(b1-4)GlcNAc(b1-2)Man(a1-6)]Man(b1-4)GlcNAc(b1-4)GlcNAc
# How it was run: as §1
# [4] = target: Fuc(a1-2)Gal(b1-4)GlcNAc(b1-3)GalNAc
# How it was run: as §1
# [5] = target: Fuc(a1-2)Gal(b1-4)[Fuc(a1-3)]GlcNAc(b1-3)GalNAc
# How it was run: as §1
# [6] = target: Fuc(a1-2)[GalNAc(a1-3)]Gal
# How it was run: as §1
# [7] = target: Fuc(a1-2)[GalNAc(a1-3)]Gal(b1-3)GlcNAc
# How it was run: as §1
# [8] = target: Fuc(a1-2)[GalNAc(a1-3)]Gal(b1-3)GlcNAc(b1-6)GalNAc
# How it was run: as §1
# [9] = target: Fuc(a1-2)[GalNAc(a1-3)]Gal(b1-4)GlcNAc
# How it was run: as §1
# [10] = target: Fuc(a1-3)[Gal3S(b1-4)]GlcNAc
# How it was run: as §1
# [11] = target: Gal(a1-3)Gal(b1-4)GlcNAc(b1-3)GalNAc
# How it was run: as §1
# [12] = target: Gal(b1-3)GlcNAc(b1-3)Gal(b1-4)Glc
# How it was run: as §1
# [13] = target: Gal(b1-4)GlcNAc(b1-2)Man
# How it was run: as §1
# [14] = target: Gal(b1-4)GlcNAc(b1-3)Gal(b1-3)GlcNAc
# How it was run: as §1
# [15] = target: Gal(b1-4)GlcNAc(b1-3)Gal(b1-4)GlcNAc(b1-3)Gal(b1-4)GlcNAc(b1-2)Man(a1-3)[Gal(b1-4)GlcNAc(b1-3)Gal(b1-4)GlcNAc(b1-3)Gal(b1-4)GlcNAc(b1-2)Man(a1-6)]Man(b1-4)GlcNAc(b1-4)[Fuc(a1-6)]GlcNAc
# How it was run: as §1
# [16] = target: Gal(b1-4)GlcNAc(b1-3)Gal(b1-4)GlcNAc(b1-3)Gal(b1-4)GlcNAc(b1-3)Gal(b1-4)GlcNAc(b1-3)Gal(b1-4)GlcNAc(b1-2)Man(a1-3)[Gal(b1-4)GlcNAc(b1-3)Gal(b1-4)GlcNAc(b1-3)Gal(b1-4)GlcNAc(b1-3)Gal(b1-4)GlcNAc(b1-3)Gal(b1-4)GlcNAc(b1-2)Man(a1-6)]Man(b1-4)GlcNAc(b1-4)[Fuc(a1-6)]GlcNAc
# How it was run: as §1
# [17] = target: Gal(b1-4)GlcNAc(b1-3)Gal(b1-4)GlcNAc(b1-3)Gal(b1-4)GlcNAc(b1-3)Gal(b1-4)GlcNAc(b1-3)Gal(b1-4)GlcNAc(b1-2)[Gal(b1-4)GlcNAc(b1-3)Gal(b1-4)GlcNAc(b1-3)Gal(b1-4)GlcNAc(b1-3)Gal(b1-4)GlcNAc(b1-3)Gal(b1-4)GlcNAc(b1-6)]Man(a1-6)[Gal(b1-4)GlcNAc(b1-3)Gal(b1-4)GlcNAc(b1-3)Gal(b1-4)GlcNAc(b1-3)Gal(b1-4)GlcNAc(b1-3)Gal(b1-4)GlcNAc(b1-2)Man(a1-3)]Man(b1-4)GlcNAc(b1-4)[Fuc(a1-6)]GlcNAc
# How it was run: as §1
# [18] = target: Gal(b1-4)GlcNAc(b1-3)GalNAc
# How it was run: as §1
# [19] = target: Gal(b1-4)GlcNAc(b1-6)[Gal(b1-3)]GalNAc
# How it was run: as §1
# [20] = target: Gal3S(b1-3)[Fuc(a1-4)]GlcNAc
# How it was run: as §1
# [21] = target: Gal3S(b1-4)Glc6S
# How it was run: as §1
# [22] = target: Gal3S(b1-4)GlcNAc
# How it was run: as §1
# [23] = target: Gal3S(b1-4)[Fuc(a1-3)]Glc6S
# How it was run: as §1
# [24] = target: Gal6S(b1-4)GlcNAc6S
# How it was run: as §1
# [25] = target: GalNAc(b1-3)Gal(a1-6)Gal(b1-4)Glc
# How it was run: as §1
# [26] = target: GalNAc4S6S(b1-4)GlcNAc
# How it was run: as §1
# [27] = target: Glc(b1-4)Glc
# How it was run: as §1
# [28] = target: GlcA(b1-3)Gal
# How it was run: as §1
# [29] = target: GlcA(b1-6)Gal
# How it was run: as §1
# [30] = target: GlcNAc(b1-2)Man(a1-3)[GlcNAc(b1-4)][GlcNAc(b1-2)Man(a1-6)]Man(b1-4)GlcNAc(b1-4)[Fuc(a1-6)]GlcNAc
# How it was run: as §1
# [31] = target: GlcNAc(b1-3)Gal(b1-4)GlcNAc(b1-3)Gal(b1-4)GlcNAc(b1-3)Gal(b1-4)GlcNAc(b1-2)Man(a1-3)[GlcNAc(b1-3)Gal(b1-4)GlcNAc(b1-3)Gal(b1-4)GlcNAc(b1-3)Gal(b1-4)GlcNAc(b1-2)Man(a1-6)]Man(b1-4)GlcNAc(b1-4)[Fuc(a1-6)]GlcNAc
# How it was run: as §1
# [32] = target: GlcNAc(b1-3)Gal(b1-4)GlcNAc(b1-3)[GlcNAc(b1-3)Gal(b1-4)GlcNAc(b1-3)]GalNAc
# How it was run: as §1
# [33] = target: GlcNAc(b1-6)GalNAc
# How it was run: as §1
# [34] = target: Man(a1-6)Man
# How it was run: as §1
# [35] = target: Neu5Ac(a2-3)Gal(b1-3)GalNAc(b1-3)Gal(a1-4)Gal(b1-4)Glc
# How it was run: as §1
# [36] = target: Neu5Ac(a2-3)Gal(b1-3)GalNAc(b1-4)[Neu5Ac(a2-8)Neu5Ac(a2-3)]Gal(b1-4)Glc
# How it was run: as §1
# [37] = target: Neu5Ac(a2-3)Gal(b1-4)[Fuc(a1-3)]GlcNAc(b1-3)Gal(b1-4)[Fuc(a1-3)]GlcNAc(b1-3)Gal(b1-4)[Fuc(a1-3)]GlcNAc
# How it was run: as §1
# [38] = target: Neu5Ac(a2-3)Gal(b1-4)[Fuc(a1-3)]GlcNAc(b1-3)GalNAc
# How it was run: as §1
# [39] = target: Neu5Ac(a2-3)Gal(b1-4)[Fuc(a1-3)]GlcNAc(b1-6)[Neu5Ac(a2-3)Gal(b1-3)]GalNAc
# How it was run: as §1
# [40] = target: Neu5Ac(a2-3)Gal6S(b1-4)[Fuc(a1-3)]GlcNAc
# How it was run: as §1
# [41] = target: Neu5Ac(a2-6)Gal(b1-4)Glc
# How it was run: as §1
# [42] = target: Neu5Ac(a2-6)Gal(b1-4)GlcNAc(b1-2)Man(a1-6)Man(b1-4)GlcNAc(b1-4)GlcNAc
# How it was run: as §1
# [43] = target: Neu5Ac(a2-6)Gal(b1-4)GlcNAc(b1-3)Gal(b1-3)GlcNAc
# How it was run: as §1
# [44] = target: Neu5Ac(a2-6)Gal(b1-4)GlcNAc(b1-3)Gal(b1-4)GlcNAc(b1-3)Gal(b1-4)GlcNAc(b1-2)Man(a1-3)[Neu5Ac(a2-6)Gal(b1-4)GlcNAc(b1-3)Gal(b1-4)GlcNAc(b1-3)Gal(b1-4)GlcNAc(b1-2)Man(a1-6)]GalNAc
# How it was run: as §1
# [45] = target: Neu5Ac(a2-6)Gal(b1-4)GlcNAc(b1-3)Gal(b1-4)[Fuc(a1-3)]GlcNAc(b1-3)Gal(b1-4)[Fuc(a1-3)]GlcNAc
# How it was run: as §1
# [46] = target: Neu5Ac(a2-6)Gal(b1-4)GlcNAc(b1-3)[Neu5Ac(a2-6)Gal(b1-4)GlcNAc(b1-6)]GalNAc
# How it was run: as §1
# [47] = target: Neu5Ac(a2-8)Neu5Ac(a2-8)Neu5Ac(a2-3)[Gal(b1-3)GalNAc(b1-4)]Gal(b1-4)Glc
# How it was run: as §1
# [48] = target: Neu5Ac(a2-8)Neu5Gc(a2-3)Gal(b1-4)GlcNAc
# How it was run: as §1
# [49] = target: Neu5Ac9Ac(a2-3)Gal(b1-4)GlcNAc
# How it was run: as §1
# [50] = target: Neu5Ac9Ac(a2-6)Gal(b1-4)GlcNAc
# How it was run: as §1
# [51] = target: Neu5Gc(a2-8)Neu5Gc(a2-3)Gal(b1-4)GlcNAc
# How it was run: as §1
binder,measurement,setting,value
"SspB C123 (Streptococcus gordonii), Q54186 (protein) MAHFHYSSLLAQPQINKEIKNEDGVDIDRTLVAKQSIGKFELKTEALTAGRPKTTSFVLVDPLPTGYKFDLDATKAASTGFDTTYDEASHTVTFKATDETLATYNADLTKPVETLHPTVVGRVLNDGATYTNNFTLTVNDAYGIKSNVVRVTTPGKPNDPDNPNNNYIKPTKVNKNKEGLNIDGKEVLAGSTNYYELTWDLDQYKGDKSSKEAIQNGFYYVDDYPEEALDVRPDLVKVADEKGNQVSGVSVQQYDSLEAAPKKVQDLLKKANITVKGAFQLFSADNPEEFYKQYVSTGTSLVITDPMTVKSEFGKTGGKYENKAYQIDFGNGYATEVVVNNVPKITPKKDVTVSLDPTSENLDGQTVQLYQTFNYRLIGGFIPQNHSEELEDYSFVDDYDQAGDQYTGNYKTFSSLNLTMKDGSVIKAGTDLTSQTTAETDATNGIVTVRFKEDFLQKISLDSPFQAETYLQMRRIAIGTFENTYVNTVNKVAYASAAALEHHHHHH",glycan array binding signal (z-score),[1],-1.8
same,glycan array binding signal (z-score),[2],-0.17
same,glycan array binding signal (z-score),[3],2.68
same,glycan array binding signal (z-score),[4],-0.78
same,glycan array binding signal (z-score),[5],3.99
same,glycan array binding signal (z-score),[6],-0.539
same,glycan array binding signal (z-score),[7],0.229
same,glycan array binding signal (z-score),[8],-0.099
same,glycan array binding signal (z-score),[9],-0.406
same,glycan array binding signal (z-score),[10],0.073
same,glycan array binding signal (z-score),[11],-0.133
same,glycan array binding signal (z-score),[12],0.516
same,glycan array binding signal (z-score),[13],-0.183
same,glycan array binding signal (z-score),[14],1.37
same,glycan array binding signal (z-score),[15],1.26
same,glycan array binding signal (z-score),[16],0.993
same,glycan array binding signal (z-score),[17],2.74
same,glycan array binding signal (z-score),[18],0.085
same,glycan array binding signal (z-score),[19],0.155
same,glycan array binding signal (z-score),[20],0.284
same,glycan array binding signal (z-score),[21],0.314
same,glycan array binding signal (z-score),[22],0.468
same,glycan array binding signal (z-score),[23],5.71
same,glycan array binding signal (z-score),[24],1.05
same,glycan array binding signal (z-score),[25],-0.455
same,glycan array binding signal (z-score),[26],-0.886
same,glycan array binding signal (z-score),[27],-0.604
same,glycan array binding signal (z-score),[28],-1.48
same,glycan array binding signal (z-score),[29],3.52
same,glycan array binding signal (z-score),[30],-0.492
same,glycan array binding signal (z-score),[31],0.372
same,glycan array binding signal (z-score),[32],0.786
same,glycan array binding signal (z-score),[33],-0.398
same,glycan array binding signal (z-score),[34],3.13
same,glycan array binding signal (z-score),[35],-0.945
same,glycan array binding signal (z-score),[36],-0.494
same,glycan array binding signal (z-score),[37],2.7
same,glycan array binding signal (z-score),[38],2.98
same,glycan array binding signal (z-score),[39],3.38
same,glycan array binding signal (z-score),[40],-0.28
same,glycan array binding signal (z-score),[41],-0.254
same,glycan array binding signal (z-score),[42],-0.261
same,glycan array binding signal (z-score),[43],-0.017
same,glycan array binding signal (z-score),[44],3.21
same,glycan array binding signal (z-score),[45],0.632
same,glycan array binding signal (z-score),[46],-0.829
same,glycan array binding signal (z-score),[47],5.25
same,glycan array binding signal (z-score),[48],-0.198
same,glycan array binding signal (z-score),[49],-0.938
same,glycan array binding signal (z-score),[50],0.758
same,glycan array binding signal (z-score),[51],-0.249
